Bioassay records (PubChem)
PD-1 reversal: activators reversing PD-1 mediated T-cell inhibition, primary screen, luminescence, primary human CD4 T cells, PD-L1 beads | CellTiter-Glo 96 h | activation, % (concentration not given with the values) | 29,000 tested, under 10 active; call rule not given here
NOMO-1 viab: NOMO-1 AML cell viability reduction, primary screen, STK33 inhibitor project, CellTiter-Glo luminescence | inhibition, % (test concentration not listed) | 37,000 tested, 7.5% active | NOMO-1 AML viability, 72 h; in the data active = inhibition above about 80%; inconclusive = no clear call, values can overlap the other calls
Shh pathway inh: Hedgehog pathway signaling inhibitors, primary screen, luminescence, Shh-LIGHT2 cells, Gli-luciferase. inhibition, % (concentration not given with the values). Shh-LIGHT2 Gli-luciferase reporter, 30 h. AID 2313, 2010. 22,000 tested, 2.1% active;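 active = mean inhibition across valid replicates above about 65%, limit read from the data; inconclusive = mean under the limit, yet half or more replicates past it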;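 also: pathway switched on by Shh-conditioned medium diluted 1 in 25 in low serum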
MITF inhib: inhibitors of MITF, primary screen, MITF inhibitor project, cell-based, luminescence; TRPM1 promoter luciferase, 24 h; inhibition, % (test concentration not listed); AID 2240, 2010; 37,000 tested, 0.28% active; in the data active = inhibition above about 85%; inconclusive = no clear call, values can overlap the other calls; inactive = below about 68%;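 also: human melanocyte line stably carrying TRPM1 promoter luciferase reporter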
Each line names hits and unclear results; the compound was inactive in the other large screens; ! = not active in a repeat. Compounds with a hit are over-represented: about 8.1% of the library has one in this group of screens.

C[C@H](CO)N1C[C@H](C)[C@H](CN(C)Cc2ccc(Cl)c(Cl)c2)Oc2ccc(NS(=O)(=O)c3ccc(Cl)cc3)cc2C1=O	none
CC(C)NC(=O)Nc1cccc2c1O[C@H](CN(C)S(=O)(=O)c1ccc(Cl)cc1)[C@@H](C)CN([C@H](C)CO)C2=O	none
COc1cc(CC2COC(c3ccc(O)c(OC)c3)C2COC2OC(CO)C(O)C(O)C2O)ccc1O (centres undefined)	none (no result: PD-1 reversal, NOMO-1 viab, MITF inhib)
NC(=O)CSc1nnc(-c2ccccc2O)n1-c1ccccc1	none (no result: PD-1 reversal, Shh pathway inh)
C[C@H]1CN([C@@H](C)CO)C(=O)Cc2cc(NC(=O)Nc3cccc4ccccc34)ccc2O[C@@H]1CN(C)Cc1ccc(-c2ccccc2)cc1	NOMO-1 viab 96.0
Cn1c(SCC(=O)Nc2cccc(C(F)(F)F)c2)nnc1-c1cc2cc(Cl)ccc2o1	none (no result: Shh pathway inh)
C[C@H](CO)N1C[C@H](C)[C@H](CN(C)Cc2ccc(-c3ccccc3)cc2)Oc2ccc(NS(=O)(=O)c3ccc(F)cc3)cc2CC1=O	NOMO-1 viab 95
Cc1cccc(NC(=O)c2cccc(C(=O)Nc3cccc(C)c3)c2)c1	none
CCOC(=O)c1cnc(SCC(=O)Nc2ccc(Cl)cc2Cl)nc1N	none (no result: Shh pathway inh)
Cc1ccc(NC(=O)CSc2nnc(-c3ccc([N+](=O)[O-])cc3)n2-c2ccccc2)cc1C	none (no result: Shh pathway inh)
Cc1ccc(NS(=O)(=O)c2cccc(C(=O)Nc3ccccc3)c2)cc1	none (no result: Shh pathway inh)
C[C@H]1CN([C@@H](C)CO)C(=O)c2cccc(NC(=O)Nc3ccc(C(F)(F)F)cc3)c2O[C@@H]1CN(C)Cc1ccc(C(F)(F)F)cc1	NOMO-1 viab 113
C[C@@H]1CN([C@H](C)CO)C(=O)Cc2cc(NC(=O)Nc3cccc4ccccc34)ccc2O[C@@H]1CN(C)CC1CCCCC1	NOMO-1 viab 87
C[C@@H]1CN([C@@H](C)CO)C(=O)c2cccc(NC(=O)CCCCCC(=O)Nc3ccccc3N)c2O[C@H]1CN(C)S(=O)(=O)c1ccc(Cl)cc1	NOMO-1 viab 94.6 (no result: Shh pathway inh)
C[C@H]1CN([C@@H](C)CO)C(=O)Cc2cc(NS(C)(=O)=O)ccc2O[C@H]1CN(C)Cc1ccc(C(=O)Nc2ccccc2N)cc1	NOMO-1 viab 84 (no result: Shh pathway inh)
C[C@@H]1CCCCO[C@H](CN(C)Cc2ccc(C(=O)O)cc2)[C@@H](C)CN([C@H](C)CO)C(=O)c2cc(NC(=O)C3CCCCC3)ccc2O1	none
O=C(CSc1nnnn1-c1ccccc1)N1c2ccccc2CCc2ccccc21	Shh pathway inh inconclusive
COc1ccccc1NC(=O)Cn1nnc(-c2cccs2)n1	none (no result: Shh pathway inh)
CC1OC(OCC2OC(O[C@H]3CC[C@@]4(C)C(CC[C@@]5(C)C6=C(CCC45)C4CC(C)(C)CC[C@]4(C(=O)OC4OC(CO)C(O)C(O)C4O)CC6)C3(C)C)C(O)C(O)C2O)C(O)C(O)C1O (some centres undefined)	none (no result: PD-1 reversal, NOMO-1 viab, MITF inhib)
O=C(O)CCn1cc(C(F)(F)F)ccc1=O	none
Cn1c(SCC(=O)Nc2sc3c(c2C#N)CCCC3)nnc1-c1ccccc1	none (no result: Shh pathway inh)
C[C@@H]1CCCCO[C@@H](CN(C)CC2CCCCC2)[C@@H](C)CN([C@H](C)CO)C(=O)c2cc(NS(=O)(=O)c3ccc(Cl)cc3)ccc2O1	NOMO-1 viab 96.8
C[C@@H]1CN([C@@H](C)CO)C(=O)c2cccc(NC(=O)Nc3ccc(F)cc3)c2O[C@H]1CN(C)Cc1ccc(C(=O)Nc2ccccc2N)cc1	NOMO-1 viab 125 (no result: Shh pathway inh)
COc1ccc(S(=O)(=O)Nc2ccc3c(c2)CC(=O)N([C@@H](C)CO)C[C@@H](C)[C@@H](CN(C)Cc2ccc(Oc4ccccc4)cc2)O3)cc1	NOMO-1 viab inconclusive
COc1ccc(NC(=O)Nc2ccc3c(c2)CC(=O)N([C@@H](C)CO)C[C@H](C)[C@@H](CN(C)Cc2ccc(C(=O)Nc4ccccc4N)cc2)O3)cc1	none (no result: Shh pathway inh)
CC(=O)Nc1ccccc1NC(=O)COc1cc(C)c(Br)c(C)c1	none (no result: Shh pathway inh)
Cn1c(SCC(=O)N2c3ccccc3CCc3ccccc32)nnc1-c1ccc(Cl)cc1Cl	none (no result: PD-1 reversal, Shh pathway inh)
Cc1c(S(=O)(=O)c2ccc(Cl)cc2)csc1C(=O)N(c1ccccc1)S(C)=O (centres undefined)	Shh pathway inh 88
COc1ccc(S(=O)(=O)Nc2ccc3c(c2)CC(=O)N([C@@H](C)CO)C[C@H](C)[C@@H](CN(C)CC2CC2)O3)cc1	none
C[C@@H]1CN([C@H](C)CO)C(=O)c2cccc(NC(=O)NC3CCCCC3)c2O[C@H]1CN(C)Cc1ccc(C(=O)O)cc1	none
Cc1ccc(OCC(=O)Nc2cc(-c3nc4ccc(C)cc4o3)ccc2Cl)c(C)c1	none (no result: Shh pathway inh)
C[C@H]1CN([C@@H](C)CO)C(=O)c2cc(NS(=O)(=O)c3ccc(Cl)cc3)ccc2O[C@@H]1CN(C)Cc1ccc(C(=O)Nc2ccccc2N)cc1	none (no result: Shh pathway inh)
C=C(C)C(=O)O[C@H]1C[C@@]2(C)O[C@@H]2[C@H]2O[C@H]2C(=C)[C@@H](O)[C@H]2OC(=O)C(=C)[C@@H]21	none (no result: PD-1 reversal, NOMO-1 viab, MITF inhib)
CC(C)NC(=O)Nc1cccc2c1O[C@@H](CN(C)S(=O)(=O)c1ccc(Cl)cc1)[C@@H](C)CN([C@H](C)CO)C2=O	Shh pathway inh 102
CCOc1ccc(NC(=O)C(C)Sc2ccccn2)cc1 (centres undefined)	none (no result: Shh pathway inh)
Cc1ccc(S(=O)(=O)Nc2ccc3c(c2)C(=O)N([C@H](C)CO)C[C@H](C)[C@H](CN(C)Cc2ccc(C(F)(F)F)cc2)O3)cc1	NOMO-1 viab 93
C[C@@H]1CN([C@H](C)CO)C(=O)Cc2cc(NC(=O)Nc3ccc(C(F)(F)F)cc3)ccc2O[C@@H]1CN(C)Cc1ccccc1	NOMO-1 viab 118
CCOC(=O)c1cnc(S/C=C/C(=O)c2ccc(C)cc2)nc1N	NOMO-1 viab 119.9
O=C1C(Nc2ccccc2)=CC(=O)c2ncccc21	NOMO-1 viab 142, Shh pathway inh 94, MITF inhib 97
C[C@H]1CN([C@@H](C)CO)C(=O)c2cc(NS(=O)(=O)c3ccc(F)cc3)ccc2O[C@@H]1CN(C)Cc1ccc(Cl)c(Cl)c1	NOMO-1 viab 110
C/C(=C/COc1c(OC2OC(CO)C(O)C(O)C2O)ccc2ccc(=O)oc12)CO (centres undefined)	none
C[C@@H]1CN([C@@H](C)CO)C(=O)c2cc(NS(=O)(=O)c3ccc(Cl)cc3)ccc2O[C@H]1CN(C)Cc1ccc(C(F)(F)F)cc1	NOMO-1 viab 107 (no result: Shh pathway inh)
CCOC(=O)c1cc(-c2ccc(Cl)cc2)[nH]c(=O)c1C#N	none
Cc1ccc(S(=O)(=O)/C(C#N)=C/Nc2cc(C(F)(F)F)cc(C(F)(F)F)c2)cc1	NOMO-1 viab 89, Shh pathway inh 101
CN1CCN(CCCN2c3ccccc3Sc3ccc(Cl)cc32)CC1	NOMO-1 viab 105.7!, Shh pathway inh 75.2! (no result: PD-1 reversal)
CC(Oc1ccccc1)C(=O)Nc1cc([N+](=O)[O-])ccc1O (centres undefined)	MITF inhib 100 (no result: Shh pathway inh)
O=C(Cn1cnc2ccccc2c1=O)Nc1ccccc1[N+](=O)[O-]	none (no result: Shh pathway inh)
Cc1nc(Oc2ccc(NC(=O)c3ccccc3)cc2)c2c3c(sc2n1)CCC3	NOMO-1 viab 133 (no result: Shh pathway inh)
